Test results from PubChem BioAssay (NCI).
The panel holds about 79,000 compounds, 15% with a hit somewhere; the sample as a whole holds those more often. Values without a mark were called inactive. Activity calls are given as the source filed them. No stated cut-off is given here; in the data, active means growth inhibition above about 70%; inactive means the rest.

Assay: NCI Yeast Anticancer Drug Screen. Data for the rad18 strain (AID 177)
Settings: S. cerevisiae rad18 mutant growth inhibition, active compounds read high
Experimental: Growth inhibition of yeast strains with defined genetic alterations is measured as a screen for potential anti-cancer activity. Selected strains with alterations in DNA damage repair or cell cycle control were exposed to compounds and growth inhibition was measured relative to vehicle treated controls. The strain used in this assay is rad18

CCCCCCCCCCCCCCCCCCN(C)CC(COP(=O)([O-])OCC[N+](C)(C)C)OC (stereo not given)
growth inhibition (at 1.2 µM): -6%
growth inhibition (at 3.7 µM): 11%
growth inhibition (at 11.0 µM): 98% (active)
growth inhibition (at 33.0 µM): 98% (active)
growth inhibition (at 100.0 µM): 98% (active)

CCOc1ccc2c(c1)c(CC(=O)O)cn2C
growth inhibition (at 1.2 µM): 3%
growth inhibition (at 3.7 µM): 5%
growth inhibition (at 11.0 µM): 26%
growth inhibition (at 33.0 µM): 57%
growth inhibition (at 100.0 µM): 87% (active)

NNC(=O)CCc1ccc2ccc3ccccc3c2c1
growth inhibition (at 1.2 µM): 17%
growth inhibition (at 3.7 µM): 15%
growth inhibition (at 11.0 µM): -8%
growth inhibition (at 33.0 µM): 38%
growth inhibition (at 100.0 µM): 66%

Cc1nn(-c2cc(Cl)ccc2[N+](=O)[O-])c(C)c1Cl
growth inhibition (at 1.2 µM): 2%
growth inhibition (at 3.7 µM): 2%
growth inhibition (at 11.0 µM): 2%
growth inhibition (at 33.0 µM): -14%
growth inhibition (at 100.0 µM): 1%

c1ccc2c(c1)c1ncccc1c1nccnc21
growth inhibition (at 1.2 µM): -10%
growth inhibition (at 3.7 µM): -1%
growth inhibition (at 11.0 µM): -2%
growth inhibition (at 33.0 µM): -1%
growth inhibition (at 100.0 µM): 13%

CCC(C)COC(=O)c1ccc(N=Cc2ccc(C=Nc3ccc(C(=O)OCC(C)CC)cc3)cc2)cc1 (stereo not given)
growth inhibition (at 1.2 µM): -1%
growth inhibition (at 3.7 µM): -3%
growth inhibition (at 11.0 µM): 3%
growth inhibition (at 33.0 µM): 13%
growth inhibition (at 100.0 µM): 22%

COc1ccc(/C(C)=N/OC(=O)c2c(-c3ccccc3Cl)noc2C)cc1CN1CCOCC1
growth inhibition (at 1.2 µM): -16%
growth inhibition (at 3.7 µM): -14%
growth inhibition (at 11.0 µM): -2%
growth inhibition (at 33.0 µM): 21%
growth inhibition (at 100.0 µM): 74% (active)

CCOC(=O)C1=C(C(=O)c2ccccc2)C(c2ccccc2[N+](=O)[O-])C(C(=O)c2ccccc2)=C(C(=O)OCC)N1
growth inhibition (at 1.2 µM): 0%
growth inhibition (at 3.7 µM): 1%
growth inhibition (at 11.0 µM): 1%
growth inhibition (at 33.0 µM): 7%
growth inhibition (at 100.0 µM): 39%
